Compound activity from PubChem BioAssay.
HEK cytotox: HEK 293 cell cytotoxicity | HEK 293 viability, ATP luminescence (CellTiter-Glo), 48-72 h | Potency, µM (series often up to 115 µM), usual class: inhibitors | hit rate 6.6% among 94,000; also: nearly all actives have a fitted effect of over 60% in size
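HEK 293 cells at 250 cells/well were exposed to compounds by pintool transfer for 48 or 72 hr at 37 degree Celsius, 5% CO2. Viability was read as ATP-coupled luminescence with CellTiter-Glo after 10 min at room temperature.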
GPT2 inhibitor: inhibitors of human GPT2 alanine aminotransferase | Recombinant GPT2, coupled pyruvate oxidase/HRP Amplex Red fluorescence | Q8TD30 | Potency, µM (titrated, usually from 57.7 µM), most hits filed as inhibitors | hit rate 0.25% among 100,000; also: nearly all actives have a fitted effect of over 60% in size
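Inhibition is scored from Amplex Red fluorescence generated when pyruvate oxidase and HRP act on pyruvate released by GPT2. Reactions contain 10ng/uL enzyme, 250uM a-KG and 2mM L-alanine and run 30 min at room temperature.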
hNpr1 antagonist: antagonists of human natriuretic peptide receptor Npr1; AID 1347048; HEK293 hNpr1 GloSensor cGMP, ANP-stimulated luminescence; hit rate 1.6% among 76,000; Potency, µM (doses to about 46.3 µM), most hits filed as inhibitors; calls by dose curve; also: nearly all actives have a fitted effect of over 60% in size
Target sequence (P16066 whole entry, looked up): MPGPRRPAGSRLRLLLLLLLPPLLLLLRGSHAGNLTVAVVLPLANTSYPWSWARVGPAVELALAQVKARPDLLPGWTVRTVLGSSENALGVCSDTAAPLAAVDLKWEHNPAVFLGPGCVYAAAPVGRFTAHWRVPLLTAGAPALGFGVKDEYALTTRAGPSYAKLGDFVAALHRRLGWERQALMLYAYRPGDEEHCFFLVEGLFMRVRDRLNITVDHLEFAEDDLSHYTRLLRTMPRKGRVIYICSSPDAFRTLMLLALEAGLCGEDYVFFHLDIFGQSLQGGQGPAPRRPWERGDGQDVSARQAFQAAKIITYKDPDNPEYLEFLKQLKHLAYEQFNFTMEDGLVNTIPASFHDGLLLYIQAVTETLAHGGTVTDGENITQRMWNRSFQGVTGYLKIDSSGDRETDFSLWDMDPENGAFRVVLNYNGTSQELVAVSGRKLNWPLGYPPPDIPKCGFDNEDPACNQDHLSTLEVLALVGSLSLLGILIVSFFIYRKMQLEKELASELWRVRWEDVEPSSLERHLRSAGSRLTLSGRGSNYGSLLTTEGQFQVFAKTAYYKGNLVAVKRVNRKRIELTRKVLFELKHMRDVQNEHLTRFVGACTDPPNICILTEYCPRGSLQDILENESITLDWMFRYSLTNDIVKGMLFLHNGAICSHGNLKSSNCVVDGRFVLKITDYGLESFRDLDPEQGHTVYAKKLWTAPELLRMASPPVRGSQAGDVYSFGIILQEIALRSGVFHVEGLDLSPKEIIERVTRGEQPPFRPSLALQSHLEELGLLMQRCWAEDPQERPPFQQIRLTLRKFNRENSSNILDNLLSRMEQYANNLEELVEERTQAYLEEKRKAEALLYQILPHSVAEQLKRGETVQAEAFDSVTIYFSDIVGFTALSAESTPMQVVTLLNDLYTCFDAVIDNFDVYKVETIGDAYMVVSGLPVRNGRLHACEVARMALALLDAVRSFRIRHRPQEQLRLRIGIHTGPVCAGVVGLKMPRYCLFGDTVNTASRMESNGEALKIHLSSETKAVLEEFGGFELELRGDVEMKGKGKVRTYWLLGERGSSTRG
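HEK293 cells stably expressing human Npr1 and cGMP GloSensor pGS-40F, loaded 2 h with 2% GloSensor reagent, given compound 30 min at room temperature. Luminescence read before and 20 min after 0.1 nM hNppA.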
NIH3T3 tox: kills NIH 3T3 cells | Potency, µM (top dose mostly 96.7 µM), hits mostly inhibitors | NIH 3T3 viability, CellTiter-Glo ATP luminescence, 48-72 h | hit rate 4.3% among 94,000 | AID 1345082; also: nearly all actives have a fitted effect of over 55% in size
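Cells were seeded at 400 per well, treated with pin-transferred compound, and kept 48 or 72 hr at 37 °C before CellTiter-Glo addition and luminescence imaging of cellular ATP.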
Luciferase inh: inhibitors of firefly (Photinus pyralis) luciferase; P08659; hit rate 2.5% among 76,000; purified P. pyralis luciferase, luminescence, biochemical; Potency, µM (doses to about 115 µM), hits mostly inhibitors; AID 1347043; also: nearly all actives have a fitted effect of over 65% in size
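Purified 10nM P. pyralis luciferase with 10uM D-luciferin and 10uM ATP in 50mM Tris acetate pH 7.5, 10mM Mg acetate, 0.01% Tween-20, 0.05% BSA. qHTS titration; luminescence read by CCD imager.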
Hits are given with their value; 0 = inactive; ? = inconclusive; - = not tested or not shown; [ ] = another dose, or the depositor's remark. The list is not random: actives were taken first. Their share in the collection is about 10%. Unless noted, calls follow the shape of the dose curve; as a rule, active = well fitted curve in the direction sought with a large enough effect; inconclusive = small, poorly fitted or top-dose-only effect, or another doubt; inactive = no such curve, though single readings can be large; an effect the other way counts as inactive or inconclusive.

SMILES	HEK cytotox	GPT2 inhibitor	hNpr1 antagonist	NIH3T3 tox	Luciferase inh
O=C(C1CCCN1c1nccc(Nc2ccccc2F)n1)N1CCC(c2ccccc2)CC1 (centres undefined)	?	0	-	?	-
O=C(c1cnccn1)N1CCC(Oc2ccccc2-c2nc(-c3ccccc3)no2)C1 (centres undefined)	?	0	0	?	?
Cc1noc(C)c1C(=O)N1Cc2ccccc2CC2(CCN(C)C2)C1 (centres undefined)	79µM	0	-	79µM	-
O=C(NC1CC1)[C@@H]1CN(Cc2ccc(Cl)cc2F)C[C@H]1CO	?	0	0	0	0
CCN1CCN(C(=O)c2nc3sccn3c2-c2ccc(C)cc2)CC1	0	0	-	0	-
COc1ccc(CN2C(=O)[C@@H]3C[C@@H](CN3Cc3ccccc3C)Oc3ccccc32)cc1	70.8µM	0	0	?	0
O=C(C1CCCN(Cc2cccc(-c3cccs3)c2)C1)N1CCCC1 (centres undefined)	70.8µM	0	-	?	-
CCN1c2cc(C(=O)Nc3ccc(Cl)c(C)c3)ccc2C(=O)N2CCCCC21 (centres undefined)	16µM	0	0	?	0
COc1ccc(C(=O)N2CCCC(N3C(=O)c4c(c(C)nn4-c4ccccc4)C3C)C2)cc1 (centres undefined)	?	-	-	14.1µM	-
O=C(c1nnc(CN2CCN(c3ccccn3)CC2)n1Cc1ccccc1)N1CCC[C@@H]1c1ccc(Br)cc1	45µM	0	0	?	0
CCc1nc2nccc(-c3cc(OC)c(OC)c(OC)c3)n2n1	0	0	0	?	0
O=C(NC1CC1)C1CCCN(Cc2cccc(-c3ccc(F)cc3F)c2)C1 (centres undefined)	39.8µM	0	-	?	-
COc1ccc(C(=O)N2CCC3(CC2)CCN(Cc2cccs2)c2ccccc2O3)cc1	40µM	?	0	?	0
C[S+](=O)([O-])c1ccc(-c2cnc3[nH]cc(CC(=O)N4CCOCC4)c3c2)cc1	0	0	0	45µM	0
COc1ccccc1Nc1ncc2c(n1)CN(C(=O)Cc1cccc(F)c1)CCN2	?	0	0	?	0
COc1ccccc1-c1cccc(C(=O)N2CCN([S+](=O)([O-])c3cccs3)CC2)c1	20µM	0	-	?	-
CC(C)c1nc2c(c(-c3ccc(Cl)cc3)n1)CCN(C(=O)c1ccc3c(c1)OCO3)CC2	?	0	-	?	-
COc1ccc(Cn2c3c(c(=O)n2Cc2ccccc2)CCN(C(=O)C2CCOCC2)C3)cc1	0	0	0	25µM	0
CC(C)N1CCN(Cc2ccccc2C#Cc2ccccc2)CC1CCO (centres undefined)	?	0	0	?	0
CCc1ccccc1NC(=O)N1c2ccccc2CC1c1nc(C2CC2)no1 (centres undefined)	?	0	0	?	0
CCCCCC(=O)Nc1nc2c(s1)C[C@@H]1[C@](C)(CO)[C@H](O)CC[C@@]1(C)[C@@H]2CC(=O)N(C)Cc1ccccc1	28µM	0	0	50µM	0
Cc1cccc(-c2cccc(CN3CCC(N[S+](=O)([O-])c4cccs4)CC3)c2)c1	28µM	0	-	?	-
COc1cccc(-c2noc3c2CN(C(=O)c2ccc(C)cc2OC)CC3)c1	?	0[11.5 µM]	?	?	0
O=C(NCc1ccccc1Cl)c1nc2sccn2c1-c1cccc(C(F)(F)F)c1	25µM	0	-	?	-
O=C(Nc1ccc(F)cc1)c1nc2sccn2c1-c1ccc(F)cc1	?	0	-	?	-
SMILES	HEK cytotox	GPT2 inhibitor	hNpr1 antagonist	NIH3T3 tox	Luciferase inh
CO[C@H]1C(=O)N(C2CCN(C(=O)C(C)C)CC2)[C@H]1c1ccncc1	0	0	-	0	-
COc1cccc(-c2cc(C(=O)NC3CCC3)c3cnn(C)c3n2)c1	79.4µM	-	-	?	-
Cn1ccc2c(C(=O)NCc3cccnc3)nc(-c3ccccc3C#N)cc21	0	0	0	25µM	0
O=C(c1cn2cc(-c3ccccc3Cl)n(CC3CC3)c(=O)c2n1)N1CCCCC1	?	0	0	0	0
Cc1ccc(C2c3cc(OCc4nc(C(=O)N5CCCC5)co4)ccc3CCN2C(=O)C2CC2)cc1 (centres undefined)	40µM	0	0	?	0
Cc1cc2c(-c3ccc(CO)cc3)nc(-c3c(C)noc3C)cc2[nH]1	?	0	0	10µM	0
COC(=O)[C@@H]1Cc2ncn(Cc3ccc(OC)cc3)c2CN1CCCc1ccccc1	?	0	0	?	0
Cc1ccc(Nc2ccnc(N3CCCC(C(=O)N4CCCC4)C3)n2)cc1 (centres undefined)	?	0	-	28.2µM	-
COc1ccc(CN2C[C@H](O)C[C@H]2c2nc(-c3ccncc3)no2)cc1	?	0	0	0	0
